Source: PubChem BioAssay (The Scripps Research Institute Molecular Screening Center)
Only some compounds are listed: those with a hit (about 4.1% of all), similar ones and a draw of the others.
PRMT1 inh: inhibitors of human PRMT1; Q99873; recombinant PRMT1, activity-based probe fluorescence polarization; inhibition, % at 2.79 µM; 370,000 compounds, 1.3% hits; AID 652257;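 active = inhibition above about 21% made by adding two undisclosed values, limit read from the data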
rCAG binder: binds r(CAG) RNA repeats | r(CAG) RNA repeat, TO-PRO-1 dye displacement fluorescence | inhibition, % at 3 µM | 370,000 compounds, 1.3% hits | AID 651821;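 active = inhibition above the plate cutoff, the mean of all test compounds on that plate plus 3 SD, cut at about 35% in these data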;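 note: 0% = DMSO alone and 100% = 100 µM mitoxantrone as full dye displacement; higher means more dye released from RNA so lower well fluorescence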
ABHD5 PLIN5 PPI: inhibitors of human ABHD5-perilipin-5 interaction; Split G. princeps luciferase complementation, luminescence, 4 h; inhibition, % at 4 µM; Q00G26+Q8WTS1; 360,000 compounds, 0.78% hits;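 active = inhibition above the mean inhibition across every tested compound plus 3 SD, cut at about 22% in these data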;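 note: 0% = DMSO only wells and the 100% control is not disclosed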
LEDGF integ inh: blocks HIV-1 LEDGF/p75-dependent DNA integration; TR-FRET IN-LEDGF/p75 DNA integration, Eu/Cy5; inhibition, % at 3.7 µM; 370,000 compounds, 0.64% hits;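 active = inhibition above the screen-wide mean plus 3 SD, cut at about 13% in these data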;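 note: signal is the Cy5 over europium emission ratio at 671 and 618 nm; 0% = plate median of compound wells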
MBD2 inh: blocks human MBD2 binding to methylated DNA; TR-FRET, MBD2 binding to methylated oligonucleotide; 370,000 compounds, 0.31% hits; Q9UBB5; inhibition, % at 4.4 µM; AID 686964; in the data active = inhibition above about 13%
UHRF1 MBD2 ctr: blocks human UHRF1 binding to methylated DNA; UHRF1 binding to methylated oligo, TR-FRET; inhibition, % at 4.4 µM; 370,000 compounds, 0.75% hits; in the data active = inhibition above about 21%;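 note: UHRF1 SRA domain binding a hemimethylated CpG hairpin DNA probe; 0% = median of test compound wells and 100% = reference inhibitor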
Target sequence (Q96T88 whole entry, looked up, the tested form may be a part): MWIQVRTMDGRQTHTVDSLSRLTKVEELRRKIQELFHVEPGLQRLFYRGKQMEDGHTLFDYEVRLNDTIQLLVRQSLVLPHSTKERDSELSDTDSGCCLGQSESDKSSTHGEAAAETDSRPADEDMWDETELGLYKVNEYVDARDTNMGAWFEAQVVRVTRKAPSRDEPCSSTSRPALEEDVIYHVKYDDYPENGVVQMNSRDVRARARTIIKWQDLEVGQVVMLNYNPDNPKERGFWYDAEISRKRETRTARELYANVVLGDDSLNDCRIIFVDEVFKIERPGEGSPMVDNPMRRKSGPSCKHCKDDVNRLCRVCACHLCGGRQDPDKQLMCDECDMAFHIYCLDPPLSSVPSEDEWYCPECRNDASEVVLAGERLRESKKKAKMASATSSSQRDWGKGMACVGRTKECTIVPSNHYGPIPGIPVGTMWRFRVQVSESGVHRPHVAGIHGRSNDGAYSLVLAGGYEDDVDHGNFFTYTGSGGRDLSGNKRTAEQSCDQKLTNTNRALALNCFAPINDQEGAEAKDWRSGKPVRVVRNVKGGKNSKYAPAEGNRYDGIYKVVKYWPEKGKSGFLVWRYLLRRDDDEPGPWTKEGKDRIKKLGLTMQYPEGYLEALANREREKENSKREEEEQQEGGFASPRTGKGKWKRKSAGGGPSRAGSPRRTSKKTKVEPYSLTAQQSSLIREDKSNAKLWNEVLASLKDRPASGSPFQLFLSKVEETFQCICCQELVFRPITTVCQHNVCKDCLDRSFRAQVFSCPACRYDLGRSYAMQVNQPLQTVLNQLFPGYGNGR
PRMT1 inh conf: confirmation of human PRMT1 inhibitors; shares compounds with PRMT1 inh; 3,300 compounds, 42% hits; inhibition, % at 2.79 µM; recombinant His-PRMT1, activity-based probe fluorescence polarization; AID 687036;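 active = mean inhibition across replicates above the hit cutoff derived for the earlier primary screen, cut at about 22% in these data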
IN multimer up: activates HIV-1 integrase multimerization in LEDGF counter-screen. AID 1053131. activation, % at 7.7 µM. shares compounds with LEDGF integ inh. 2,000 compounds, 17% hits. TR-FRET HIV-1 integrase multimerization, biochemical; in the data active = activation above about 8.9%
TR-FRET interf: counter-screen for LEDGF/p75 integration inhibitors: TR-FRET optical interference. shares compounds with LEDGF integ inh. TR-FRET optical interference counterscreen, HIV-1 IN multimerization. inhibition, % at 7.7 µM. 2,000 tested, under 10 active. AID 1053135;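 active = inhibition above the mean over all tested compounds plus 3 SD, which no compound reached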;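 note: 0% = integrase with antibodies and DMSO and 100% = antibodies without integrase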
IN-LEDGF confirm: confirmation of HIV-1 LEDGF/p75-dependent integration inhibitors; AID 1053136; 2,000 compounds, 36% hits; inhibition, % at 3.7 µM; TR-FRET LEDGF/p75-dependent HIV-1 integration, biochemical; shares compounds with LEDGF integ inh; in the data active = inhibition above about 14%
* hit, by the source's call; / = no result shown.

SMILES | PRMT1 inh | rCAG binder | ABHD5 PLIN5 PPI | LEDGF integ inh | MBD2 inh | UHRF1 MBD2 ctr | PRMT1 inh conf | others
Cc1nn(CCC#N)c2c1P(=S)(N1CCCC1)OC(c1ccc(F)cc1)=N2 (stereo not given) | 77* | 1 | -3 | 2 | -6 | 1 | 44*
Cc1cc(/C=C2\C(=O)NC(=O)N(c3ccc(F)cc3)C2=O)c(C)n1-c1ccc(C(=O)O)cc1 | 3 | 2 | 8 | 4 | 0 | -1 | /
O=C(c1ccccc1)N1Cc2cc(Br)ccc2-n2nncc2C1 | -1 | 2 | / | -1 | -4 | 1 | /
Cc1cc(N2CCOCC2)ccc1/C=C1\C(=O)NC(=O)N(c2ccccc2)C1=O | 1 | 2 | 18 | 3 | 2 | 0 | /
O=C1NC(=O)N(Cc2ccccc2)C(=O)/C1=C/N1CCCc2ccccc21 | 28* | 18 | -14 | -3 | 10 | -3 | -8
CC[C@@H](CO)NC(=O)[C@@H]1C=C2c3cccc4[nH]cc(c34)C[C@H]2N(C)C1 | 30* | 5 | -1 | 14* | 0 | 11 | 19 | IN multimer up=0;TR-FRET interf=1;IN-LEDGF confirm=17*
O=c1[nH]c(=O)n(C2CCCCC2)c(O)c1C1NCCc2ccccc21 (stereo not given) | 28* | 9 | -2 | 2 | -1 | 0 | 2
O=C1NC(=O)C(=Cc2ccc3c(c2)OCO3)C(=O)N1 | 25* | 0 | / | 1 | 0 | -3 | 1
CC(C)(C)C(=O)N1Cc2cc(N3CCCCC3)ccc2-n2nncc2C1 | 4 | 2 | 5 | -7 | 3 | 4 | /
O=P(Nc1ccccc1)(Nc1ccccc1)Oc1ccccc1 | -1 | 2 | -4 | -1 | -3 | 2 | /
N[C@H](CO)Cc1ccccc1 | 2 | 0 | 4 | -5 | 3 | 2 | /
C=CCN=C(SCC(=O)c1ccc(Cl)cc1)c1c(O)n(C)c(=O)n(C)c1=O | 29* | 0 | -4 | -1 | -7 | 0 | 31*
Cc1c(C=C2C(=O)NC(=O)NC2=O)c(=O)n(-c2ccccc2)n1C | 6 | -6 | 21 | -1 | -4 | -4 | /
C=CC[N+]1(C)CC[C@]23c4c5ccc(O)c4O[C@H]2C(=O)CC[C@@]3(O)[C@H]1C5 (stereo not given in full) | -1 | 1 | 4 | -1 | 0 | 3 | /
COc1ccc2c(c1)NP(=S)(c1ccccc1)N2C (stereo not given) | 33* | 10 | -41 | 18* | -8 | 15 | 2 | IN multimer up=5;TR-FRET interf=-18;IN-LEDGF confirm=1
CCOC(=O)c1c(/N=C/c2c(O)n(-c3ccc(F)cc3)c(=S)[nH]c2=O)sc2c1CCCC2 | 27* | 10 | -7 | 3 | -6 | -2 | -8
COP(=S)(OC)SCn1nnc2ccccc2c1=O | 89* | 0 | -10 | -8 | -1 | 0 | 74*
CCOC(=O)C1SC2(C(F)F)CC1(O)c1c(c(OC)c3occc3c1OC)O2 (stereo not given) | 29* | -4 | 6 | -2 | -3 | -2 | 15
CN1c2ccc(Br)cc2[C@@H]2NCC[C@@H]2[C@@H]1CO | -1 | 2 | / | -3 | -11 | -4 | /
O=P(Nc1ccccc1)(Oc1ccccc1)Oc1ccccc1 | 82* | -7 | -7 | 3 | 1 | -3 | 2
Cc1cc(/C=C2\C(=O)NC(=O)N(Cc3ccco3)C2=O)c(C)n1-c1ccc(O)cc1 | 29* | 30 | 13 | 53* | 12 | 36* | -5 | IN multimer up=4;TR-FRET interf=-13;IN-LEDGF confirm=21*
CN1C(=O)/C(=C\c2ccc(N3CCCCC3)o2)C(=O)NC1=S | -4 | -13 | 3 | -2 | -13 | -13 | /
Cc1ccc(N2C(=O)NC(=O)/C(=C\c3cc(C)n(-c4ccc(C(=O)O)cc4)c3C)C2=O)cc1 | 0 | 12 | 7 | 2 | 0 | -2 | /
CN1C[C@H](CNC(=O)OCc2ccccc2)C[C@@H]2c3cccc4c3c(cn4C)C[C@H]21 | 39* | 3 | 1 | 7 | -9 | -3 | 7
